Test results reported in PubChem BioAssay (NCI).
The panel holds about 79,000 compounds, 15% with a hit somewhere; the sample as a whole holds those more often. Activity calls are given as the source filed them. No stated cut-off is given here; in the data, active means growth inhibition above about 70%; inactive means the rest.

How the values were obtained:
[1] = NCI Yeast Anticancer Drug Screen. Data for the wt1 strain (AID 149);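 further: 0% = growth of vehicle-treated wt1 cultures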; conditions: S. cerevisiae wt1 strain (SPY 50644) growth inhibition, active compounds read high
Outline: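 Yeast wt1 strain exposed to compounds; growth inhibition measured relative to vehicle-treated controls.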

[2] = NCI Yeast Anticancer Drug Screen. Data for the rad50EPP+ strain (AID 151);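 further: 0% = growth of vehicle-treated control cultures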; conditions: S. cerevisiae rad50 mutant strain, active compounds read high
Outline: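 Compounds were applied to the rad50EPP+ yeast strain, which bears a defined DNA repair alteration, and growth inhibition was determined relative to vehicle-treated cultures.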

[3] = NCI Yeast Anticancer Drug Screen. Data for the mgt1 strain (AID 153); conditions: S. cerevisiae mgt1 mutant growth inhibition, active compounds read high
Outline: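 Strain: mgt1 yeast, one of a set carrying defined DNA damage repair or cell cycle control alterations. Compound-treated growth compared with vehicle.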

[4] = NCI Yeast Anticancer Drug Screen. Data for the rad50 strain (AID 155);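 further: 0% = growth of vehicle-only cultures of the same strain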; conditions: S. cerevisiae rad50 strain growth inhibition, active compounds read high
Outline: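 Yeast carrying a defined DNA repair defect were exposed to test compounds, and growth was compared with vehicle-treated controls to give percent inhibition.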

[5] = NCI Yeast Anticancer Drug Screen. Data for the mec2-1 strain (AID 157); conditions: S. cerevisiae mec2-1 strain, active compounds read high
Outline: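 Strain: mec2-1 (DNA repair/cell cycle alteration). Compound exposure, then growth measured; inhibition expressed relative to vehicle.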

[6] = NCI Yeast Anticancer Drug Screen. Data for the rad14 strain (AID 159);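 further: 0% = growth of vehicle-treated control cultures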; conditions: S. cerevisiae rad14 strain growth inhibition, active compounds read high
Outline: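 Yeast cells carrying a defined DNA-repair defect were exposed to compounds, and growth inhibition was calculated relative to vehicle-treated control cultures.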

[7] = NCI Yeast Anticancer Drug Screen. Data for the sgs1 mgt1 strain (AID 161);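 further: 0% = growth of cultures given vehicle only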; conditions: S. cerevisiae sgs1 mgt1 strain, active compounds read high
Outline: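 Genetically altered yeast, compound exposure, growth inhibition relative to vehicle.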

[8] = NCI Yeast Anticancer Drug Screen. Data for the CLN2oe strain (AID 163);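 further: 0% = growth of vehicle-only control cultures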; conditions: S. cerevisiae CLN2oe strain, active compounds read high
Outline: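 Growth of a genetically modified yeast strain is measured after compound exposure and compared with cultures given vehicle alone.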

[9] = NCI Yeast Anticancer Drug Screen. Data for the cln2 rad14 strain (AID 165);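 further: 0% = growth equal to vehicle treated cultures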; conditions: S. cerevisiae cln2 rad14 strain, active compounds read high
Outline: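 Compounds are applied to the cln2 rad14 yeast strain, and growth is then compared with that of vehicle-treated cultures to give inhibition.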

[10] = NCI Yeast Anticancer Drug Screen. Data for the bub3 strain (AID 167); conditions: S. cerevisiae bub3 mutant strain, active compounds read high
Outline: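 Compounds were applied to a genetically altered yeast strain carrying a cell-cycle control defect. Growth inhibition was scored against vehicle-treated controls.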

[11] = NCI Yeast Anticancer Drug Screen. Data for the wt2 strain (AID 169);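 further: 0% = growth of vehicle-treated yeast cultures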; conditions: S. cerevisiae wt2 strain growth inhibition, active compounds read high
Outline: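 This strain belongs to a panel of yeast strains with defined genetic alterations in DNA damage repair or cell cycle control. Compounds are applied, and growth inhibition is measured against vehicle-treated cultures.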

[12] = NCI Yeast Anticancer Drug Screen. Data for the mlh1 strain (AID 171);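 further: 0% = growth of vehicle-treated control cultures of the same strain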; conditions: S. cerevisiae mlh1 strain growth inhibition, active compounds read high
Outline: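 Growth of the mutant yeast strain after compound exposure, expressed as inhibition relative to vehicle-only controls.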

[13] = NCI Yeast Anticancer Drug Screen. Data for the sgs1 strain (AID 173);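 further: 0% = growth of vehicle-only control cultures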; conditions: S. cerevisiae sgs1 mutant, active compounds read high
Outline: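 Growth of a yeast strain bearing a defined genetic alteration is measured after compound treatment. Inhibition is expressed relative to vehicle-only controls.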

[14] = NCI Yeast Anticancer Drug Screen. Data for the mlh1 rad18 strain (AID 175); conditions: S. cerevisiae mlh1 rad18 strain growth inhibition, active compounds read high
Outline: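 Read-out is yeast growth inhibition, calculated against vehicle-only controls. The compound was applied to a strain engineered with DNA damage repair alterations.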

[15] = NCI Yeast Anticancer Drug Screen. Data for the rad18 strain (AID 177); conditions: S. cerevisiae rad18 mutant growth inhibition, active compounds read high
Outline: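 Growth of the mutant yeast strain after compound exposure, normalised to vehicle-only cultures.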

[16] = at 5.0 µM (retest, dose inferred, filed as 0.5)
[17] = at 50.0 µM (retest, dose inferred, filed as 5.0)

Measured: growth inhibition

CC1(C)OC(=O)C(=Cc2ccc([N+](=O)[O-])s2)C(=O)O1
inactive: [1]; at 1.2 µM -28% | [1]; at 3.7 µM -33% | [1]; at 11.0 µM -14% | [1]; at 33.0 µM 32% | [1]; at 100.0 µM 35% | [2]; at 1.2 µM -17% | [2]; at 3.7 µM -20% | [2]; at 11.0 µM -2% | [3]; at 1.2 µM -8% | [3]; at 3.7 µM 15% | [3]; at 11.0 µM 26% | [3]; at 100.0 µM 50% | [4]; at 1.2 µM -9% | [4]; at 3.7 µM -7% | [4]; [16] 28% | [4]; at 11.0 µM -13% | [4]; at 33.0 µM -6% | [4]; at 50.0 µM 68.6% | [5]; at 1.2 µM -28% | [5]; at 3.7 µM -5% | [5]; [16] 23% | [5]; at 11.0 µM -23% | [5]; at 33.0 µM 12% | [6]; at 1.2 µM -12% | [6]; at 3.7 µM -5% | [6]; at 11.0 µM 2% | [6]; at 33.0 µM 9% | [7]; [16] 56% | [8]; at 1.2 µM 14% | [8]; at 3.7 µM 26% | [8]; at 11.0 µM 29% | [8]; at 33.0 µM 63% | [9]; [16] 47% | [9]; at 50.0 µM 30.8% | [10]; at 1.2 µM -18% | [10]; at 3.7 µM -13% | [10]; [16] 48% | [10]; at 11.0 µM -8% | [10]; at 33.0 µM 60% | [10]; at 100.0 µM 5% | [11]; at 1.2 µM 0% | [11]; at 3.7 µM -9% | [11]; at 11.0 µM -7% | [11]; at 33.0 µM 62% | [12]; at 1.2 µM -28% | [12]; at 3.7 µM -24% | [12]; at 11.0 µM -33% | [12]; at 33.0 µM 38% | [13]; at 1.2 µM -31% | [13]; at 3.7 µM -25% | [13]; at 11.0 µM -15% | [13]; at 33.0 µM 48% | [14]; [16] 10% | [14]; [17] 51% | [15]; at 1.2 µM 10% | [15]; at 3.7 µM 21% | [15]; at 11.0 µM 32% | [15]; at 100.0 µM 69%
active: [2]; at 33.0 µM 86% | [2]; at 100.0 µM 88% | [3]; at 33.0 µM 95% | [4]; [17] 89% | [4]; at 100.0 µM 98% | [5]; [17] 99% | [5]; at 50.0 µM 89.3% | [5]; at 100.0 µM 70% | [6]; at 100.0 µM 99% | [7]; [17] 100% | [7]; at 50.0 µM 90% | [8]; at 100.0 µM 97% | [9]; [17] 81% | [10]; [17] 100% | [10]; at 50.0 µM 85% | [11]; at 100.0 µM 71% | [12]; at 100.0 µM 71% | [13]; at 100.0 µM 98% | [14]; at 50.0 µM 92.3% | [15]; at 33.0 µM 85%
